The campaign covered roughly 330,000 compounds. About 4,200 (1.3%) were called active. Another 6% or so got no clear call; they are omitted. The entries come from a sample that favours actives as a whole. A number with no mark means an inactive call. The call rests on the fitted dose curve; in most records, active means well fitted activation curve with a large enough effect; inconclusive means small, poorly fitted or top-dose-only effect; inactive means no such curve, though single readings can be large or run the other way.
Assay: qHTS screen for small molecules that induce genotoxicity in human embryonic kidney (HEK293T) cells expressing luciferase-tagged ELG1; further: nearly all actives have a fitted effect of over 60% in size; on activity change, positive = activation: % of control where 0% means no effect
Conditions: HEK293T ELG1-luciferase reporter, luminescence, 16 h; series mostly up to 46 µM; activity change, positive = activation: at the top concentration
Source text: NIH Molecular Libraries Probe Production Network [MLPCN] NIH Chemical Genomics Center [NCGC] MLPCN Grant: 1 R03 MH092164-01 Assay Provider: Kyungjae Myung, NHGRI, NIH Keywords: MLPCN, qHTS, NCGC, genotoxicity, cancer Assay Overview: Cancer cells divide rapidly compared to normal cells in the body. During cell division, cancer cells need to duplicate their genome by DNA replication. The failure of genome duplication leads to cancer cells' death. Therefore, inhibitors of DNA replication could specifically kill cancer cells. Based on this concept, many chemotherapeutic agents were developed and have been used to treat cancer patients. However, there are a limited number of agents available in the clinical setting, and some of those that do exist have low efficacy and severe side effects. Therefore, if we can find the compounds that effectively block DNA replication either by directly damaging DNA or by inhibiting other cellular mechanisms, the options for cancer treatment will be broadened. With this in mind, we developed a quantitative high-throughput ELG1-luciferase reporter gene assay. Since the level of human ELG1 protein is enhanced in response to genetic stresses, increases in luciferase activity can be used to identify compounds that cause genetic stress.
Assay Protocol Summary: For genotoxicity screening, 2,000 cells in 5 uL/well were dispensed into white, solid-bottom 1536-well plates using a solenoid-based dispenser. Following transfer of 23 nL compound or DMSO vehicle by a pin tool, the plates were incubated 16 hr at 37 °C and 5% CO2. 5 ul ONE-Glo (Promega) was then added to each plate and following a 30 min incubation at room temperature, luciferase activity was quantified on a ViewLux CCD-based plate reader.
Potency means the concentration at half of the fitted maximal effect.

| Structure (SMILES) | activity change, positive = activation | Potency |
| --- | --- | --- |
| Cc1ccc(C)c(NC(=O)c2ccc(OC(=O)c3ccco3)cc2)c1 | 1.15% | – |
| Cc1nn(C)cc1/C=N/NC(=O)c1sc2ccccc2c1Cl | 3.94% | – |
| COc1ccc(NC(=S)N2N=CCC2c2ccccc2)cc1 (centres undefined) | – | 4.11 µM (active) |
| C=CCNC(=O)c1ccccc1SCc1c(C)noc1C | 10.9% | – |
| COc1ccc(C2(c3ccc(OC)cc3)NC(=O)N(CC(=O)Nc3cc(C)on3)C2=O)cc1 | -1.6% | – |
| C[C@@H]1CN([C@H](C)CO)C(=O)c2cc(NC(=O)NC3CCCCC3)ccc2O[C@H]1CN(C)S(C)(=O)=O | -0.246% | – |
| COc1ccc(/C=N/OCC(=O)N(Cc2ccccc2)c2ccccc2C(=O)O)cc1 | 1.68% | – |
| CC(Sc1ccccc1F)C(=O)Nc1cccc(S(=O)(=O)N2CCOCC2)c1 (centres undefined) | -0.0904% | – |
| COc1cccc(OCC(=O)Nc2ccccc2C(N)=O)c1 | – | 5.17 µM (active) |
| CN(C(=O)CSc1cccc[n+]1[O-])C1CCCCC1 | 2.05% | – |
| Cc1ccc(S(=O)(=O)N2[C@@H](c3ccc(Br)cc3)C(C(=O)O)=C[C@H]2CC2CCCC2)cc1 | 0.375% | – |
| Cc1noc(C)c1S(=O)(=O)N(C)C[C@H]1Oc2ccc(NC(=O)C3CC3)cc2C(=O)N([C@H](C)CO)C[C@@H]1C | -1.19% | – |
| FC(F)(F)c1nc2ccccc2nc1N/N=C/c1ccc(Cl)cc1 | -2.13% | – |
| COc1ccc(CNC(=O)C[C@H]2C[C@H](C(=O)N3CCOCC3)[C@@]3(CCC4CCCC4)c4[nH]c5ccc(Cl)cc5c4CCN3C2=O)cc1OC | -5.49% | – |
| Cc1nc2ccc(NC(=O)c3cccc(S(=O)(=O)N4CCOCC4)c3)cc2s1 | -6.82% | – |
| CC(C)=C(NC(=O)c1ccccc1)C(=O)N/N=C(\C)c1ccccc1O | 4.32% | – |
| CC[C@]12c3[nH]c4ccc(Cl)cc4c3CCN1C(=O)[C@@H](CC(=O)NCCCOC)C[C@@H]2C(=O)N1CCN(C(=O)c2ccco2)CC1 | 9.33% | – |
| COc1ccccc1Cc1nc(-c2ccc(C)cc2)no1 | – | 18.4 µM (active) |
| Cc1cccc(OCCC(=O)Nc2ccccc2C(N)=O)c1 | -2.38% | – |
| COc1ccc(-c2nnc3ccc(SCc4ccccc4)nn23)cc1 | -0.849% | – |
| N#C/C(=C1/CCCN1)c1ccccn1 | -2.36% | – |
| COc1ccc(-c2[nH]nc(-c3ccccc3)c2-c2nc3ccccc3[nH]2)cc1 | -0.244% | – |
| Cc1ccc(-n2nc3cc(Cl)c(NC(=O)c4ccco4)cc3n2)cc1 | – | 11.6 µM (active) |
| O=C(COC(=O)CN1C(=O)C2CCCCC2C1=O)Nc1ccc(F)c(F)c1F (centres undefined) | 1.33% | – |
| O=C(NCc1ccccc1Cl)c1csc2c1CCCCC2 | 1.64% | – |

| Structure (SMILES) | activity change, positive = activation | Potency |
| --- | --- | --- |
| COc1cc2ccccc2cc1C(=O)Nc1ccncc1 | – | 16.4 µM (active) |
| COc1ccc(OCC(=O)Nc2nnc(-c3ccco3)s2)cc1 | -0.333% | – |
| O=C(Nc1ncccc1O)c1ccc(C(=O)c2ccccc2)cc1 | – | 18.3 µM (active) |
| O=C(OCC(=O)N1CCCCCC1)c1ccc(Br)c(S(=O)(=O)N2CCOCC2)c1 | -3.75% | – |
| Cc1cccc(C(=O)OCC(=O)Nc2ccc(F)cc2)c1 | 8.07% | – |
| O=C(COc1ccccc1F)Nc1nc(-c2ccccn2)cs1 | 7.21% | – |
| CN(C(=O)COC(=O)c1cc(=O)[nH]c2ccccc12)C1CCCCC1 | 18.4% | – |
| Cc1ccc(-n2cc3ccc([N+](=O)[O-])cc3n2)cc1 | – | 2.91 µM (active) |
| C[C@H](CO)N1C[C@H](C)[C@@H](CN(C)C(=O)Nc2ccc3c(c2)OCO3)Oc2c(cccc2N(C)C)C1=O | 3.83% | – |
| O=C(Nc1nnc(-c2ccccc2)o1)c1cccc(S(=O)(=O)N2CCOCC2)c1 | -10.2% | – |
| Cc1ccc(Nc2nc(N3CCOCC3)nc(N3CCOCC3)n2)cc1Cl | 0.349% [at 9.26 µM] | – |
| O=C(Nc1ccc2oc(-c3ccc4ccccc4c3)nc2c1)c1cccs1 | – | 2.91 µM (active) |
| COc1cc(/C=N/Nc2nn3cnnc3c3ccccc23)cc(OC)c1OC | -0.781% | – |
| Cc1cccc2c1N(CCOc1ccccc1)C(=O)C2=O | 5.53% | – |
| O=C(Nc1ccon1)c1cccc(Cl)c1 | 0.203% | – |
| Cn1cccc1C(=O)OCC(=O)c1ccc(Br)s1 | 17.4% | – |
| COc1ccccc1-c1nnc2n1N=C(c1ccc(OC(F)F)c(OCC3CC3)c1)CS2 | 7.86% | – |
| O=C(NCCc1ccco1)c1ccc(OCc2cn3ccccc3n2)cc1 | 9.93% | – |
| C=CCC[C@H](Cc1ccc(F)cc1)C(=O)OC[C@@H](NC(=O)[C@@H](CC=C)CC(=O)N[C@H](CO)Cc1ccccc1)C(C)(C)C | -8.04% | – |
| O=C(CSC(=S)N1CCOCC1)c1ccccc1 | – | 2.06 µM (active) |
| COC(=O)[C@@]1(C)[C@H]2C(=O)N(Cc3ccccc3)C(=O)[C@H]2[C@H]2CN=C(SCC3CC3)N21 | 1.44% | – |
| O=C(Cn1cnc2ccccc2c1=O)NNC(=O)c1ccccc1F | 0.474% | – |
| COc1ccccc1OCCCC(=O)Nc1ccc2c(c1)OCCO2 | 4.27% | – |
| O=C(C(=O)N1CCc2ccccc2C1)N1CCc2ccccc2C1 | 3.73% | – |
| O=C(COC(=O)c1ccc(F)c(S(=O)(=O)N2CCOCC2)c1)NCc1ccc2c(c1)OCO2 | -1.23% | – |

| Structure (SMILES) | activity change, positive = activation | Potency |
| --- | --- | --- |
| O=C(NCCCNC(=O)c1ccccc1Cl)c1cnccn1 | 1.2% | – |
| Cc1cc(C(C)(C)C)n2nc(C)c(-c3ccccc3)c2n1 | -0.426% | – |
| COc1ccc(C(=O)NCCSc2ccccc2C)cc1 | – | 4.61 µM (active) |
| O=C(NCC#CCSc1nnc(-c2cccc3ccccc23)o1)c1cccs1 | -0.584% | – |
| COc1ccc(-n2cnc3cc(NCc4ccco4)ccc32)cc1 | – | 20.6 µM (active) |
| Cc1ccc(N/C=C/C(=O)c2ccccc2)cc1C | – | 0.92 µM (active) |
| CCOC(=O)c1cnc(SCc2nc(N)nc(Nc3ccc(OC)cc3)n2)nc1N | 4.89% | – |
| Cc1csc(=O)n1CC(=O)Nc1ccc(S(C)(=O)=O)cc1 | 1.22% | – |
| CCc1ccc(C(=O)COC(=O)c2ccco2)cc1 | – | 23.1 µM (active) |
| CN(C)C(=O)CCc1ccc2c3c([nH]c2c1)[C@]1(C)[C@@H](C(=O)N2CCOCC2)C[C@H](CC(=O)NCCc2ccccn2)C(=O)N1CC3 | 9.82% | – |
| CSc1ccccc1NC(=O)c1cnc2sc(C)cn2c1=O | – | 3.26 µM (active) |
| COc1cccc(CC(=O)OCC(=O)NCc2ccc3c(c2)OCO3)c1 | 0.92% | – |
| c1ccc(CN2CCC(N=C3NN=C(c4ccc5c(c4)OCCO5)CS3)CC2)cc1 | 0.435% | – |
| NS(=O)(=O)c1ccc(CNC(=S)NC(=O)c2ccco2)cc1 | 2.68% | – |
| CC[C@]12c3[nH]c4cc(CCC(=O)N(C)C)ccc4c3CCN1C(=O)[C@@H](CC(=O)NCCCN(C)C)C[C@@H]2C(=O)N1CCN(C(=O)c2ccco2)CC1 | -3.3% | – |
| COc1cc(N=Cc2c(O)[nH]c3ccccc23)cc(OC)c1OC | 0.123% | – |
| COC(=O)CCNc1ccc2c(c1)OCCO2 | – | 9.2 µM (active) |
| O=C1c2ccccc2C(=O)N1CCOc1ccc(F)cc1 | – | 20.6 µM (active) |
| O=C(COC(=O)c1ccc(F)cc1)NCC1COc2ccccc2O1 (centres undefined) | -2.33% | – |
| Cc1cc(/C=C2/NC(=O)NC2=O)c(C)n1-c1cccnc1 | 8.4% | – |
| O=C(c1ccc(F)cc1)n1cc(C(=S)N2CCOCC2)c2ccccc21 | -2.08% | – |
| Cc1c(NC(=O)CN(C)CC(=O)Nc2ccc(F)c(F)c2F)c(=O)n(-c2ccccc2)n1C | 0.0923% | – |
| COC(=O)c1sc(NC(=O)c2csc3c2CCCC3)nc1C | – | 2.59 µM (active) |
| CCCN(C(=O)CSc1nnc(N)s1)c1c(N)n(Cc2ccccc2)c(=O)[nH]c1=O | -2% | – |
| COC(=O)CSc1nc(C)c2ccc(OC)cc2n1 | -1.32% | – |

| Structure (SMILES) | activity change, positive = activation | Potency |
| --- | --- | --- |
| Cc1ccoc1C(=O)Nc1cccc(Oc2ccccc2)c1 | – | 9.2 µM (active) |
| CCn1nnc2cc(C(=O)Nc3ccc(C(=O)OC(C)C)cc3)ccc21 | 1.88% | – |
| COc1ccc(COC(=O)c2n[nH]c3ccccc23)cc1F | – | 14.6 µM (active) |
| O=C(Nc1cccnc1Cl)c1cc(-c2cccc(Cl)c2)on1 | 22.5% | – |
| CCOC(=O)[C@H]1[C@H]2COc3ccccc3[C@@H]2N2C(=O)CN(Cc3ccccc3)C(=O)[C@@]12C | 0.713% | – |
| C/C(=N\Nc1ccc(S(N)(=O)=O)cc1[N+](=O)[O-])c1cccs1 | 13.8% | – |
| CCc1nc(Nc2ccc(NC(C)=O)cc2)c2oc3ccccc3c2n1 | -0.226% | – |
| Cc1ccc(Oc2nc(-c3ccccn3)nc3ccccc23)cc1 | -14.1% | – |
| COc1ccc2c(Cl)c(C(=O)NCc3ccco3)sc2c1 | – | 10 µM (active) |
| Cc1c(NC(=O)C(C)OC(=O)c2ccccc2O)c(=O)n(-c2ccccc2)n1C (centres undefined) | 1.59% | – |
| COc1ccc(NC(=S)N2CCc3cc(OC)c(OC)cc3C2)cc1 | -1.11% | – |
| CCc1noc(C)c1C(=O)Nc1nc(-c2ccccc2)cs1 | 1.72% | – |
| CCN(CC(=O)NCc1ccc(F)cc1)S(=O)(=O)c1ccc(Cl)s1 | -3.18% | – |
| O=C(Nc1cc(C(F)(F)F)ccc1Cl)c1cc(C2CC2)on1 | -1.5% | – |
| CC(C)(C)OC(=O)CNC(=O)c1[nH]cnc1C(=O)N[C@@H](CCCCN)C(=O)OC(C)(C)C | -1.61% | – |
| Cn1c(N)c(C(=O)COC(=O)c2cccc(S(=O)(=O)N3CCOCC3)c2)c(=O)n(C)c1=O | 1.81% | – |
| O=C(NNS(=O)(=O)c1c(F)cc(F)c(Cl)c1F)C12CC3CC(CC(C3)C1)C2 | -0.967% | – |
| c1ccc2[nH]c(-c3nc4ccccc4[nH]3)nc2c1 | – | 1.03 µM (active) |
| Cc1nccn1CC(=O)N/N=C/c1ccc(O)c(O)c1 | 0.2% | – |
| COc1ccc(OCC(=O)NNC(=O)C2CCC2)cc1 | 0.166% | – |
| O=C(Nc1sc2c(c1C(=O)O)CCC2)c1ccccc1F | 3.4% | – |
| COc1ccc(C2CC(c3cccs3)=Nc3ccccc3S2)cc1OC (centres undefined) | 0.582% | – |
| CC(C)C(NC(=O)c1c(F)cccc1F)C(=O)NNC(=O)c1ccccc1 (centres undefined) | 3.05% | – |
| Cc1ccc(C)c(C(C)NC(=O)C2CCCO2)c1 (centres undefined) | -2.35% | – |

From PubChem BioAssay AID504466 (National Center for Advancing Translational Sciences (NCATS), 2011)
